# Screening results deposited in PubChem BioAssay by The Scripps Research Institute Molecular Screening Center.
# Compounds with a hit are over-represented: about 3.5% of the library has one in this group of screens.
# MITF primary = blocks human microphthalmia-associated transcription factor. O75030. AlphaScreen MITF homodimerization, bead proximity signal. inhibition, % at 2.6 µM. hit rate 0.91% among 650,000. AID 1259374; in the data active means inhibition above about 50%
# TEAD-YAP block = TEAD-YAP interaction inhibition; HEK-TIYL cells, TEAD-Gal4/YAP UAS-luciferase luminescence; AID 1259422; inhibition, % at 9.12 µM; hit rate 1.4% among 640,000; in the data active means inhibition above about 32%
# FBW7 activator = activators of human E3 ligase FBW7; Q969H0; AlphaScreen FBW7–phospho-cyclin E peptide binding, activator screen; normalized activity (activation), % at 26.1 µM; hit rate 0.13% among 650,000; AID 1259310; in the data active means normalized activity above about 1.9%;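 further: purified mutant Fbw7 with reduced substrate affinity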
# GPR151 activ = activates the human receptor GPR151. hit rate 1% among 650,000. activation, % at 11.2 µM. Q8TDV0. AID 1508602. PathHunter beta-arrestin GPR151 cells, luminescence; in the data active means activation above about 4.9%
# Target sequence (Q8TDV0 whole entry, looked up): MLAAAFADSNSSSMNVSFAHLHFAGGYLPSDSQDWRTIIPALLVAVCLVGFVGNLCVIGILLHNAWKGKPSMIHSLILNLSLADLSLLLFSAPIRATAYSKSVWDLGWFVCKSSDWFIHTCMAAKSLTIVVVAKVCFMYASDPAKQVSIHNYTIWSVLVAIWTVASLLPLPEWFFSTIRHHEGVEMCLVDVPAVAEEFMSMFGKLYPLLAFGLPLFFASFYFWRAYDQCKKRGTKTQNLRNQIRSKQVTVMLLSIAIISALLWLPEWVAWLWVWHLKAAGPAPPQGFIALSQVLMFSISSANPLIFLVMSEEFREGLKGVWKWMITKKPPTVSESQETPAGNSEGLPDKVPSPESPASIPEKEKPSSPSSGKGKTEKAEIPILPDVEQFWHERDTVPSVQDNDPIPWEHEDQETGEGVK
# GPR151 confirm = confirmation of human GPR151 activators; GPR151 PathHunter beta-arrestin cells, luminescence, 90 min; % of EA-reagent control over plate median; shares compounds with GPR151 activ; 6,700 tested, under 10 active; activation, % at 11.2 µM;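 active means mean percent activation across replicates above the confirmation screen cutoff of 4.91%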
# GPR119 ag = activates human GPR119 in a GPR151 counter-screen; shares compounds with GPR151 activ; GPR119 PathHunter beta-arrestin cells, luminescence, 90 min; 0 = compound-well median, 100 = enzyme-acceptor control; activation, % at 11.2 µM; hit rate 0.3% among 6,700;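 active means mean percent activation in the counterscreen above 29.09%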;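 further: counterscreen on off-target GPR119 to flag nonselective hits from the GPR151 activator screen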
# Numbers stand for hits; 0 = inactive; - = no result shown.
SMILES,MITF primary,TEAD-YAP block,FBW7 activator,GPR151 activ,GPR151 confirm,GPR119 ag
CCOc1ccc(C(=O)N2CCc3cc(OC)c(OC)cc3C2COc2ccc(C(=O)OC)cc2)cc1OCC (stereo unspecified),0,0,0,20,0,0
COC(=O)C(C)N1C(=O)S/C(=C/c2cccc(C)c2)C1=O (stereo unspecified),0,0,0,0,-,-
CCc1ccc(NC(=O)c2cc(C(=O)c3cc(OC)ccc3O)coc2=N)cc1,0,0,0,0,-,-
COCCNc1c(-c2ccc(O)cc2O)nc2cnccn12,0,0,0,0,-,-
COCCNC(=O)CN1C(=O)COc2ccc(Cl)cc21,0,0,0,7.8,0,0
COc1ccc(C(=O)NCCCc2ccc(N(C)C)cc2)cc1,0,0,0,0,-,-
COc1ccc(/C=N/NC(=O)CNc2ccc3ccccc3c2)cc1Cl,0,0,0,0,-,-
CN(C)c1ccc(-c2cnc3ccc(NCCc4ccccn4)nn23)cc1,0,0,0,0,-,-
O=C(NCCCC1CCCC1)c1cc(COc2cccc3cnccc23)on1,0,0,0,5.2,0,0
CN(c1ccccc1)S(=O)(=O)c1ccc(C(=O)OC2CCOC2=O)cc1 (stereo unspecified),0,0,0,10.9,0,0
Cc1ccc(C(C)(C)C)c(OCCCn2ccnc2)c1,0,0,0,0,-,-
CCCCC(=O)NC(c1ccc([N+](=O)[O-])cc1)c1ccc2cccnc2c1O (stereo unspecified),0,0,0,0,-,-
CCOc1cc(C(=O)Nc2ccccc2N2CCOCC2)cc(OCC)c1OCC,0,0,0,5.8,0,0
CCCNC(=O)C(=O)Nc1ccccc1CC,0,0,0,6.7,0,0
OC(CN1CCOCC1)Cn1cnc2c(SCc3ccccc3)ncnc21 (stereo unspecified),0,0,0,6.0,0,0
NC(C(=O)N1CCN(C(=O)c2ccc3[nH]ncc3c2)CC1)c1ccc(F)cc1 (stereo unspecified),0,0,0,0,-,-
CN(C)c1ccc(-c2ccc(OC3CCN(S(C)(=O)=O)CC3)cc2)cn1,0,0,0,0,-,-
CCOc1ccc(C(=O)NC(C)(C)C)cc1Cl,0,0,0,6.9,0,0
Cc1ccc(C(=O)NCN2CCN(c3ccccc3)CC2)cc1,0,0,0,6.0,0,0
CCOc1ccc(S(=O)(=O)c2c[nH]c3ccc(OC)cc3c2=O)cc1,0,0,0,0,-,-
COc1cc(Nc2nc(NCCCN3CCCC3=O)c3ncn(CCN4CCCC4=O)c3n2)cc(OC)c1OC,0,0,0,6.5,0,0
CCOc1cccc(OCCCNC(C)CC)c1 (stereo unspecified),0,0,0,0,-,-
COc1cccc(NC2=NCC(=O)N2Cc2ccc(F)cc2)c1,0,0,0,6.0,0,0
CC(C)COC(=O)Nc1nnc(C(C)C)s1,0,0,0,13,0,0
COc1ccc2c(CN3C(=O)C(=O)N(C4CCCC4)C3=O)cc(=O)oc2c1,0,0,0,10,0,0
SMILES,MITF primary,TEAD-YAP block,FBW7 activator,GPR151 activ,GPR151 confirm,GPR119 ag
COC(=O)c1ccc2c(=O)n(CCc3ccc(OC)c(OC)c3)c(SCC(=O)Nc3cc(C)on3)nc2c1,0,0,0,5.8,0,0
CN1CCN(CCCOc2cc(Cl)ccc2Cl)CC1,0,0,0,0,-,-
O=C(Nc1nnc(CCSc2ccc3ccccc3c2)s1)c1ccccc1,0,0,0,0,-,-
COc1ccc(Cl)cc1NC(=O)N(C)Cc1c(C)nn(C)c1C,0,0,0,9.6,0,0
O=C(CSc1nnc(-c2cccnc2)o1)c1cc2ccccc2oc1=O,0,0,0,6.2,0,0
COc1ccc(/C=C2/NC(=O)N(c3cccc(Cl)c3)C2=O)cc1,0,0,0,0,-,-
Cn1c(SCC(N)=O)nnc1-c1ccc2c(c1)OCO2,0,0,0,9.6,0,0
Cc1cc(C)c2c3c(sc2n1)C(=O)N(c1ccc(F)cc1)CC(=O)N3,0,0,0,5.6,0,0
COc1ccc(NS(=O)(=O)c2ccc(N/C=C\C(=O)c3ccccc3)cc2)nn1,0,0,0,7.2,0,0
COC(=O)c1cccc2c1NC(c1ccc(Br)cc1)C1CC=CC21 (stereo unspecified),0,0,0,0,-,-
Cc1ccc(C2CC(C(F)(F)F)n3ncc(C(=O)Nc4cccc(C)c4Cl)c3N2)cc1 (stereo unspecified),0,0,0,0,-,-
Cc1nnc(Nc2ccc(Nc3ccccc3)cc2)[nH]c1=O,0,0,0,0,-,-
COc1ccc(CC2(CCC(=O)NCc3ccccc3)CCC(=O)N2)cc1OC (stereo unspecified),0,0,0,0,-,-
O=C(NCc1cccc(C(F)(F)F)c1)c1cnc(-c2ccccc2)s1,0,0,0,7.6,0,0
CC1=C(C(=O)Nc2ccccn2)C(c2ccc(C)cc2)C2=C(CCCC2=O)N1 (stereo unspecified),0,0,0,0,-,-
O=C1CCC(c2ccccc2)=NN1c1ccccn1,0,0,0,0,-,-
O=C(NC(=S)Nc1ccc(-c2nc3ccccc3o2)cc1)c1cncc(Br)c1,0,0,0,6.1,0,0
CCOc1cc(S(=O)(=O)n2nnc3ccccc32)ccc1F,0,0,0,5.1,0,0
O=c1c2sccc2nc(SCc2cc(=O)n3ccccc3n2)n1CCCN1CCCCC1,0,0,0,0,-,-
Cc1ccc(N2C(=O)CC3(CC(Cl)N=N3)C2=O)cc1Cl (stereo unspecified),0,0,0,0,-,-
CCCCCCn1c(N/N=C/c2ccc([N+](=O)[O-])cc2)nc2c1c(=O)[nH]c(=O)n2C,0,0,0,5.9,0,0
CCC(=O)OC1(C)C(=O)C=C2C=C(c3ccc(C#N)cc3)OC=C2C1=O (stereo unspecified),0,-,0,5.0,0,0
CC(C)c1ccc(NC(=O)c2cc(S(=O)(=O)NCCc3ccc(Cl)cc3)ccc2F)cc1,0,0,0,0,-,-
CCOc1ccc(NC(=O)C2=C(C)NC(=O)NC2c2cccc(Cl)c2)cc1 (stereo unspecified),0,0,0,0,-,-
CC1CCN(c2ncnc3c2cnn3-c2ccc(Cl)cc2)CC1,0,0,0,0,-,-
SMILES,MITF primary,TEAD-YAP block,FBW7 activator,GPR151 activ,GPR151 confirm,GPR119 ag
O=C(CCSS(=O)(=O)O)N1CCN(C(=O)c2ccco2)CC1,0,0,0,0,-,-
CC(=O)Oc1ccc2c(=O)c(Oc3ccccc3)c(C(F)(F)F)oc2c1,0,0,0,0,-,-
Cc1ccc(NN=c2c(=O)c3ccccc3c2=O)cc1,0,0,0,0,-,-
COc1c(Cl)cc(Cl)cc1C(=O)Nc1ccc(-c2nn3c(C)nnc3s2)cc1,0,0,0,5.0,0,0
O=C(CN1CCCc2ccccc21)Nc1ccc(Br)cc1,0,0,0,11.7,0,0
Cc1ccc(-n2c(=S)sc3c(=O)n(-c4ccc(F)cc4)c(SCC#N)nc32)c(C)c1,0,0,0,6.3,0,0
COC(=O)c1ccc2c(=O)n(Cc3ccc(C(=O)NC4CCCCCC4)cc3)c(=S)[nH]c2c1,0,0,0,6.0,0,0
CC(C)CC1=NN(C(=O)c2ccc(O)cc2)C(O)(C(F)(F)F)C1 (stereo unspecified),0,0,0,0,-,-
